In PubChem BioAssay (NCI) one finds growth data, which are given here for eight molecules.

Some test systems named below: SK-MEL-2 melanoma; EKVX NSCLC; SN12C renal; UO-31 renal; TK-10 renal; ACHN renal; CAKI-1 renal; A498 renal; CCRF-CEM leukemia; MOLT-4 leukemia; SR leukemia; RPMI-8226 leukemia; OVCAR-8 ovarian; OVCAR-5 ovarian; OVCAR-4 ovarian; SK-OV-3 ovarian; IGROV1 ovarian; OVCAR-3 ovarian; HS 578T breast; NCI/ADR-RES ovarian.
Common to all, as to experiment: NCI-60 one-dose screen, 48 h (100 = growth as untreated, 0 = no growth, -100 = all killed)
What all share (settings): 10 µM unless noted

Molecules are shown by their SMILES. About 83,000 compounds went through this panel and 20% of them were active in at least one assay; those are over-represented in the sample as a whole.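 Assay: single dose, 48 h. Readout: percent growth (0 = no net growth; negative = cell death). Active: <10.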 Unmarked numbers belong to inactive results. Active and inactive are the calls of the source.

On to `C[C@H]1c2ccccc2CN1CCCOc1cc2c(cc1OCC1CC1)C1(CCCC1)C(N)=N2`, for which the growth was 54% in the test on SK-MEL-2 melanoma; 72.8% in the test on EKVX NSCLC; 67.6% in the test with SN12C renal; 29.3% with UO-31 renal; 92.7% with TK-10 renal; 69% in the test with ACHN renal. The growth with CAKI-1 renal was 18.5%; with A498 renal it was 32.5%; in the test on CCRF-CEM leukemia it was 54.6%; in the test on MOLT-4 leukemia, 36.4%; in the test on SR leukemia, 13.8%; in the test on RPMI-8226 leukemia, 17.6%. In addition, the growth with OVCAR-8 ovarian is 65.9%; with OVCAR-5 ovarian it was 70.5%; in the test on OVCAR-4 ovarian it was 48.8%; with SK-OV-3 ovarian, 90.2%; in the test on IGROV1 ovarian, 54.8%; in the test with OVCAR-3 ovarian, 76.9%. In addition, the growth with HS 578T breast is 56%; in the test on NCI/ADR-RES ovarian, 68%.

As for `Nc1ccc(Cl)c2c(=O)c3ccccc3[nH]c12`, the growth in the test on SK-MEL-2 melanoma is 81.2%; in the test on EKVX NSCLC, 75.2%; in the test with SN12C renal it was 89.2%; in the test on UO-31 renal it was 65.1%; in the test with TK-10 renal it was 78.1%; in the test with ACHN renal, 80.8%. Besides, the growth with CAKI-1 renal was 77.7%; in the test on A498 renal, 69.3%; in the test on CCRF-CEM leukemia, 100%; with MOLT-4 leukemia, 74.1%; in the test on SR leukemia, 100%; with RPMI-8226 leukemia, 71%. The growth was 92.2% in the test with OVCAR-8 ovarian; 93.2% in the test on OVCAR-5 ovarian; 53.8% in the test on OVCAR-4 ovarian; 89.2% with SK-OV-3 ovarian; 94.7% in the test with IGROV1 ovarian; 75.2% in the test on OVCAR-3 ovarian. Besides, the growth was 98% in the test with HS 578T breast and 97% in the test on NCI/ADR-RES ovarian.

`Cc1ccc(NC(=O)c2ccc(Nc3ncnc4c3cnn4-c3cccc(F)c3)cc2)cc1`: the growth with SK-MEL-2 melanoma was 104%; in the test with EKVX NSCLC it was 102%; with SN12C renal, 96.2%; with UO-31 renal, 90.8%; in the test with TK-10 renal, 105%; with ACHN renal, 98.4%. The growth is 90.7% in the test on CAKI-1 renal; 80.7% in the test with A498 renal; 95.5% in the test with CCRF-CEM leukemia; 96.3% with MOLT-4 leukemia; 92.7% in the test with SR leukemia; 90.2% in the test on RPMI-8226 leukemia. Also, the growth was 97.6% with OVCAR-8 ovarian; 99.6% in the test with OVCAR-5 ovarian; 98.9% with OVCAR-4 ovarian; 109% with SK-OV-3 ovarian; 97.9% in the test with IGROV1 ovarian; 106% in the test with OVCAR-3 ovarian. Further, the growth in the test on HS 578T breast is 96.6%; with NCI/ADR-RES ovarian, 98.8%.

Consider `O=C(Nc1ncc(Cc2ccccc2Cl)s1)c1ccc2c(c1)OCCO2`, for which the growth in the test with SK-MEL-2 melanoma was 39.8%; with EKVX NSCLC it was 33.8%; with SN12C renal, 30.2%; in the test with UO-31 renal it was 51.9%; with TK-10 renal it was 46.2%; with ACHN renal, 37.3%. The growth with CAKI-1 renal is 20%; with A498 renal, -0.0402% (active); with CCRF-CEM leukemia, 6.45% (active); in the test on MOLT-4 leukemia it was 7.02% (active); in the test with SR leukemia it was 5.14% (active); in the test with RPMI-8226 leukemia, 19.3%. Also, the growth with OVCAR-8 ovarian is 24.2%; in the test on OVCAR-5 ovarian it was 33.2%; with OVCAR-4 ovarian, 43.5%; in the test on SK-OV-3 ovarian, 32.5%; in the test on IGROV1 ovarian, 28.4%; in the test with OVCAR-3 ovarian it was -14.4% (active). Further, the growth in the test with HS 578T breast is 19.8%; with NCI/ADR-RES ovarian, 14.5%.

On to `CC(=O)/C(Br)=C/c1ccc(Br)o1`, for which the growth in the test on SK-MEL-2 melanoma is 99.2%; with EKVX NSCLC it was 105%; with SN12C renal, 73.5%; in the test with UO-31 renal, 52.7%; with TK-10 renal, 71.5%; with ACHN renal it was 60.1%. Also, the growth in the test on CAKI-1 renal was 26.1%; with A498 renal, 105%; in the test on CCRF-CEM leukemia, -31% (active); in the test with MOLT-4 leukemia, -15.4% (active); with SR leukemia, -18.2% (active); in the test with RPMI-8226 leukemia, 67.1%. Also, the growth in the test on OVCAR-8 ovarian was 79%; in the test on OVCAR-5 ovarian, 95.6%; in the test with OVCAR-4 ovarian it was 86.1%; in the test on SK-OV-3 ovarian, 104%; in the test on IGROV1 ovarian it was 86.9%; in the test with OVCAR-3 ovarian, 23.5%. In addition, the growth in the test on HS 578T breast was 26.7%; in the test on NCI/ADR-RES ovarian, 93.9%.

As for `O=C1c2c(c3c4cc(F)ccc4oc3c3[nH]c4ccccc4c23)C(=O)N1O`, the growth with SK-MEL-2 melanoma is 78%; in the test on EKVX NSCLC, 62.3%; in the test on SN12C renal it was 28.1%; in the test with UO-31 renal, 8.37% (active); with TK-10 renal, 102%; with ACHN renal, 0.963% (active). The growth was 16.9% with CAKI-1 renal; -6.56% (active) in the test with A498 renal; 5.67% (active) in the test on CCRF-CEM leukemia; -22.5% (active) with MOLT-4 leukemia; 9.66% (active) in the test with SR leukemia; 26.2% with RPMI-8226 leukemia. The growth with OVCAR-8 ovarian was 50.8%; in the test on OVCAR-5 ovarian, 100%; with OVCAR-4 ovarian it was 61.4%; with SK-OV-3 ovarian, 55.7%; in the test with IGROV1 ovarian, 25.6%; with OVCAR-3 ovarian, 25.5%. The growth in the test with HS 578T breast is 65.2%; in the test with NCI/ADR-RES ovarian it was 45.6%.

For `COc1ccc(-c2cn(Cc3ccc4c(Br)cc(Br)c(O)c4n3)nn2)cc1`, the growth in the test with SK-MEL-2 melanoma is 101%; in the test with EKVX NSCLC, 84.2%; with SN12C renal, 100%; with UO-31 renal, -92.3% (active); in the test on TK-10 renal, 91.3%; with ACHN renal, -68.7% (active). For the same molecule, the growth is 61.6% with CAKI-1 renal; 99.6% with A498 renal; 73.9% with CCRF-CEM leukemia; 87% with MOLT-4 leukemia; -23.1% (active) in the test with SR leukemia; 67.2% in the test on RPMI-8226 leukemia. The growth in the test on OVCAR-8 ovarian is 88.7%; in the test on OVCAR-5 ovarian, 95.6%; with OVCAR-4 ovarian, 96.2%; in the test with SK-OV-3 ovarian, 108%; in the test with IGROV1 ovarian it was 56.6%; in the test on OVCAR-3 ovarian, 73.2%. The figures for the growth in the test with HS 578T breast and with NCI/ADR-RES ovarian were 109% and 102%, respectively.

For the molecule `COC(=O)c1nc(-c2ccccc2)oc1S(=O)(=O)NCC(c1ccc(Cl)cc1)N1CCCCC1` (stereo not given), the growth was 93.8% in the test on SK-MEL-2 melanoma; 104% in the test with EKVX NSCLC; 75.5% in the test with SN12C renal; 61.2% with UO-31 renal; 67.3% with TK-10 renal; 68.2% in the test with ACHN renal. In addition, the growth in the test with CAKI-1 renal is 49.4%; in the test with A498 renal, 96.4%; with CCRF-CEM leukemia, -19.2% (active); in the test on MOLT-4 leukemia, 1.79% (active); with SR leukemia, -3.58% (active); with RPMI-8226 leukemia, 20%. Moreover, the growth is 57% with OVCAR-8 ovarian; 90.8% with OVCAR-5 ovarian; 89.3% in the test on OVCAR-4 ovarian; 95.5% with SK-OV-3 ovarian; 56.5% in the test on IGROV1 ovarian; 57.5% in the test with OVCAR-3 ovarian. Moreover, the growth in the test with HS 578T breast is 100%; in the test with NCI/ADR-RES ovarian it was 89%.
